# Screening results deposited in PubChem BioAssay by Broad Institute.
# Compounds with a hit are over-represented: about 4.1% of the library has one in this group of screens.
# Casp6 inh – caspase-6 (human) enzyme inhibition; purified caspase-6, Z-VEID-R110 cleavage fluorescence; inhibition, % at 12.5 µM; actives 0.53% (n = 350,000); AID 686996;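 active = mean inhibition across replicates at least about 35%, with every replicate also reaching that limit, limit read from the data; inconclusive = only one of the two criteria met; inactive = neither criterion met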;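 note: 0% = median of neutral control wells and 100% = no fluorescence left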
# Target sequence (P55212 24-179 limits assumed): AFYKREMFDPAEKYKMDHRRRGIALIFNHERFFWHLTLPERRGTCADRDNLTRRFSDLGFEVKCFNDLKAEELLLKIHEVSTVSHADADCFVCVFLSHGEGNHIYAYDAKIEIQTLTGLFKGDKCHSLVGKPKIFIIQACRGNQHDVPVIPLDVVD
# Target sequence (P55212 194-293 limits assumed): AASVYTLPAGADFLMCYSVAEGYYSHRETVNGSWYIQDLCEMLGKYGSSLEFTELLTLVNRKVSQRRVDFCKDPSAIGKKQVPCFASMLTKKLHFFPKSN
# ALR inh – blocks human ALR sulfhydryl oxidase activity; purified ALR, DTT oxidation, H2O2 HRP-luminol luminescence; inhibition, % (no concentration beside the values); actives 3.8% (n = 290,000); AID 485317;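 active = mean replicate inhibition above about 79%, with every replicate also reaching it, limit read from the data; inconclusive = only one of the two criteria met; inactive = mean below limit and not every replicate reaching it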
# Env fusion inh – HIV envelope-mediated fusion inhibition. actives 1.1% (n = 360,000). AID 651610. inhibition, % at 12.3 µM. HeLa-JRFL Env/CEM21 cell fusion, luciferase;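 active = mean replicate inhibition score of at least 50 and every replicate individually at or above 50; inconclusive = only one of the two criteria met; inactive = mean below 50 and not all replicates reaching 50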;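 note: 0% = plate neutral controls and 100% = maraviroc near 300 nM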
# NSD2 inh – inhibitors of human histone methyltransferase NSD2; O96028; NSD2 peptide methylation, AlphaScreen, 120 min; inhibition, % at 12.5 µM; actives 0.54% (n = 310,000); AID 743445; in the data active = inhibition above about 50%
# CFTR F508del cor – CFTR F508del correction in bronchial cells; CFBE cells, YFP halide quenching; stimulated with forskolin plus potentiator P3; % fluorescence drop versus neutral controls; activity (quench increase), % at 7.58 µM; actives 0.36% (n = 350,000);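 active = mean added fluorescence quench of at least 8% versus neutral control, with both replicates also reaching 8%; inconclusive = only one of the mean or replicate conditions met; inactive = mean below 8% and not both replicates reaching 8%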;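 note: cells transiently co-express mutant CFTR-F508del with the halide-sensitive YFP; corrector assay measuring rescue of mutant channel to the surface after 24 h compound exposure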
# PglD DTNB – blocks C. jejuni PglD acetyltransferase activity; actives 0.098% (n = 360,000); AID 602405; purified PglD enzyme, DTNB colorimetric CoA detection; inhibition, % at 12.5 µM; in the data active = inhibition above about 16%, passing the limit was not always enough; inconclusive = no clear call, values can overlap the other calls
# * marks the source's active call; other numbers are inactive results; ? = inconclusive; . = no result given; ! = not active in a repeat; [ ] = dose if it differs, or a comment.
SMILES,Casp6 inh,ALR inh,Env fusion inh,NSD2 inh,CFTR F508del cor,PglD DTNB
CO[C@H]1CN(C)C(=O)c2ccc(NC(C)=O)cc2OC[C@H](C)N(C(=O)c2ccccc2F)C[C@@H]1C,.,.,5[16.7 µM],.,0,0
c1csc(CNc2nc3ccccc3n2CCN2CCOCC2)c1,.,16,1,5,.,2
COc1cccc(C2CC(c3ccc(C)cc3)n3nc(N)nc3N2)c1 (configuration not stated),0,0,66*,.,2,-2
COc1ccc2c3c(n(C)c2c1)[C@@H](CO)N(Cc1cccc(Cl)c1)CC31CN(C(=O)C2CC2)C1,-3,.,.,.,0,.
O=C1CSC(c2ccc(F)c(F)c2)N1c1ccccc1F (configuration not stated),-2,98*,18,-1,2,-5
Cc1ccccc1S(=O)(=O)N1C[C@@H]2N[C@H](C1)C2c1ccc(-c2cccc(C#N)c2)cc1 (some centres not stated),.,.,.,.,8.4*!,.
C[C@@H]1CN([C@@H](C)CO)C(=O)Cc2cc(NC(=O)Cc3cn(C)c4ccccc34)ccc2O[C@H]1CN(C)S(=O)(=O)c1ccc(F)cc1,-2,.,-4[16.7 µM],.,2,5
COc1ccc(N2C(=O)CC(Sc3n[nH]c(-c4ccccc4)n3)C2=O)cc1 (configuration not stated),-1,99*,2,-1,-2,0
CCN(CC)S(=O)(=O)c1ccc2c(c1)nc(CCC(=O)OCC(=O)Nc1cc(Cl)cc(Cl)c1)n2C,.,-1,-89,0,.,1
CCS(=O)(=O)N1CC2(C1)[C@@H](c1ccccc1)[C@@H](CO)N2C(=O)C1CCC1,.,.,.,.,4,.
CC(=O)N1CCN(c2ccc(NCc3ccc(Br)o3)cc2)CC1,7,99*,-7,.,1,0
O=C(COc1cccc(Cl)c1)Nc1ccc(N2CCOCC2)cc1,.,10,.,0,.,.
O=C(Nc1ccc(S(=O)(=O)Nc2ncccn2)cc1)c1ccc(S(=O)(=O)N2CCCC2)cc1,1,96*,15,3,2,.
CC=Cc1ccc2n(c1=O)C[C@H]1[C@H](CO)[C@@H](C(=O)NCCC)[C@@H]2N1CC1CCCC1 (mixture of isomers),1,.,-2[16.7 µM],.,.,1
Cc1noc(C)c1S(=O)(=O)N(C)C[C@@H]1Oc2ccc(NC(=O)Nc3ccc(C(F)(F)F)cc3)cc2CC(=O)N([C@H](C)CO)C[C@@H]1C,.,.,60*[16.7 µM],.,-1,-1
CC(CCc1ccccc1)NCc1cccc2ccccc12 (configuration not stated),-3,-15,66*,20,0,-1
O=C(C#Cc1ccccc1)Nc1ccc(F)cc1,0,97*,-40,2,1,-7
COCC#Cc1cnc2c(c1)C(=O)N([C@@H](C)CO)C[C@H](C)[C@@H](CN(C)C(=O)C1CCC1)O2,-2,.,9[16.7 µM],.,0,20*
CC(=O)N1CCN(C(=O)CCn2nnc3ccccc32)CC1,.,.,.,-3,.,.
CCNCC(=O)Nc1ccc(N2CCOCC2)cc1,-5,11,3,8,0,-1
CC12CCC(C(=O)N3CCN(c4ccccc4)CC3)(CC1=O)C2(C)C (configuration not stated),.,99*,.,3,.,.
C[C@H](CO)N1C[C@H](C)[C@@H](CN(C)Cc2ccc(Cl)c(Cl)c2)OCCCC[C@H](C)Oc2ccc(NC(=O)Nc3ccccc3)cc2C1=O,0,.,11[16.7 µM],.,-3,-1
CCOC(=O)c1sc(N(Cc2ccccc2)C(=O)CCl)nc1C,0,.,5,.,1,0
CC(C)CC(O)(CC(C)C)C(=O)NNc1ccccc1,.,99*,.,2,.,-1
CN(C)S(=O)(=O)c1cccc(NC(=O)CNc2cccc(S(=O)(=O)N3CCCCC3)c2)c1,-6,.,64*,-1,1,1
O=C(CCC(=O)OCC(=O)c1ccc([N+](=O)[O-])cc1)NC1CCCCC1,.,80*,15,0,.,3
